Screens: PubChem, several laboratories
This is a sample that favours compounds with a hit; in the whole collection about 3.1% have one here.
HSF-1 act = HSF-1 activators, primary screen, NIH3T3-HGL cells, MG132 stress, luminescence, single point; activation, % at 9 µM; hit rate 1.7% among 300,000; NIH3T3-HGL HSF-1 luciferase reporter, 8 h; 100% = twice DMSO control signal; AID 504408, 2011;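 active = mean replicate activation of at least 50% with a set share of replicates each reaching 50%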
HIF act = HIF pathway transcriptional activators, primary screen, cell-based, U2OS HRE-luciferase, luminescence. U2OS HRE-luciferase reporter; normalized: DMSO 0%, desferrioxamine 100%. activation, % at 7.5 µM (by protocol). hit rate 0.32% among 300,000. AID 1910, 2009;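 active = mean activation of at least 10% of the iron chelator positive control signal, with at least half of replicates also reaching 10%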
HSF1 inh = HSF1 inhibitors in luciferase reporter cells, primary screen, cell-based, NIH3T3, luminescence. AID 2098, 2009. NIH3T3-HGL HSE-luciferase, MG132-induced, luminescence 8 h; active compounds read low. hit rate 0.77% among 300,000. activity change, negative = inhibition, % at 7.5 µM (by protocol);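 active = more than half of replicate wells show activity change below -50%, luminescence cut by over half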;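 note: luciferase reports HSF-1 transcriptional activity via heat shock element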
ARNT-TACC3 inh = disruptors of ARNT/TACC3 protein interaction, primary screen, biochemical, AlphaScreen, single concentration | AlphaScreen His-ARNT PAS-B/GST-TACC3 binding, luminescence; TACC3 fragment carries E629A point mutation | hit rate 0.66% among 390,000 | inhibition, % at 9.99 µM | Transforming acidic coiled-coil-containing protein 3 (Homo sapiens), Q9Y6A5;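 active = mean inhibition of replicates at least 50% and at least half of replicates each reaching 50%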
HSP90 refold inh = HSP90 inhibitors, primary screen, cell lysate, luminescence | Heat shock protein HSP 90 (rabbit reticulocyte lysate; luciferase refolding) | Rabbit reticulocyte lysate, luciferase refolding luminescence, 3 h | hit rate 0.91% among 290,000 | inhibition, % at 5.6 µM;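 active = inhibition above the screen-wide mean plus 3 SD, computed separately per campaign, cut at about 16% in these data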;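 note: inhibitors lower the luminescence because luciferase stays unfolded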
ARNT Alpha ctr = AlphaScreen signal interference compounds, dose response, artefact control for ARNT-TACC3 interaction inhibitor project, biochemical, luminescence, cherry-pick; shares compounds with ARNT-TACC3 inh; His-ARNT PASB-GST AlphaScreen artifact counter-screen; AC50, µM (top dose mostly 68 µM); hit rate 50% among 1,200;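 active = every separate test run was called active for a drop in luminescence, with AC50 within twice the top valid dose, actives reach about 71 µM in these data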
A number is an active result; - = inactive; . = no result shown; + = active, no number; ! = not active in a repeat.

SMILES	HSF-1 act	HIF act	HSF1 inh	ARNT-TACC3 inh	HSP90 refold inh	ARNT Alpha ctr
NS(=O)(=O)c1ccc(CCNC(=O)c2ccc3c(c2)OCO3)cc1	-	-	-	41	-	-
Cc1ccccc1/C=N/Nc1ncnc2nc[nH]c12	-	-	-	-	-	.
CCOc1ccc(C(c2c(C)[nH][nH]c2=O)c2c(C)[nH][nH]c2=O)cc1OC	-	-	-	-	-	.
CN(Cc1ccccc1)CC(O)COc1ccc(CNCc2nccn2C)cc1 (stereo not drawn)	-	-	-	63	-	-
C[C@H]1CN([C@@H](C)CO)C(=O)CCCn2cc(nn2)CO[C@@H]1CN(C)Cc1cccc(C(=O)O)c1	.	.	.	-	.	.
CCCCCCNc1cc2n(c(=O)n1)CCc1cc(OC)c(OC)cc1-2	.	.	.	58	-	-
Cc1nc2c(ccc3nc(NC(=O)C(c4ccccc4)c4ccccc4)sc32)s1	-	-	-	-	-	.
O=C(N[C@H]1CC[C@H](CCn2cc(-c3ccccn3)nn2)O[C@H]1CO)c1cccnc1	.	.	.	85	.	44µM
C[C@H]1CN([C@@H](C)CO)C(=O)c2cc(C#Cc3cccnc3)cnc2O[C@H]1CN(C)C(=O)CN(C)C	.	.	.	-	.	.
O=C(N[C@H]1CC[C@H](CCn2cc(-c3ccccn3)nn2)O[C@@H]1CO)c1cccnc1	.	.	.	83	.	33µM
CC(C)NC(=O)Nc1ccc2c(c1)C(=O)N([C@@H](C)CO)C[C@@H](C)[C@H](CN(C)C(=O)NC1CCCCC1)OCCCC[C@H](C)O2	.	.	.	-	.	.
C[C@@H]1CN([C@@H](C)CO)C(=O)c2cc(C#CCN(C)C)cnc2O[C@@H]1CN(C)Cc1ccccc1	.	.	.	-	.	.
O=C(Nc1ccccc1)N1CCCCN2[C@H](C1)[C@H](c1ccc(C#CC3CC3)cc1)[C@@H]2CO	.	.	.	+	.	-
O=C(N[C@@H]1CC[C@H](CCn2cc(-c3ccccn3)nn2)O[C@H]1CO)c1ccc(F)cc1	.	.	.	42.6	.	43.3µM
Cc1ccc(S(=O)(=O)n2nc(C)c(C#N)c2N)cc1	-	-	-	67	-	-
Cc1ccc(S(=O)(=O)N[C@H]2CC[C@H](CCn3cc(-c4cccnc4)nn3)O[C@@H]2CO)cc1	.	.	.	-	.	.
O=C(NCc1ccccc1)c1cc(-c2ccccc2)on1	.	.	.	.	.	-
O=C(N[C@H]1CC[C@@H](CCn2cc(-c3ccccn3)nn2)O[C@H]1CO)c1ccc(F)cc1	.	.	.	60.4	.	43.1µM
Cc1nc2ncccn2c1-c1csc(Nc2ccc(O)cc2)n1	-	-	-	68.3	-	21.7µM
Cc1[nH]n(-c2ccccc2)c(=O)c1/C=N/NC(=O)c1cccc(F)c1	-	-	-	58	-	43µM
Cc1noc(C)c1NC(=O)N(C)C[C@H]1OCCCC[C@@H](C)Oc2ccc(NS(=O)(=O)c3ccccc3)cc2C(=O)N([C@H](C)CO)C[C@H]1C	.	.	.	-	.	.
CC1=CC(C)(C)N(C(=O)C(C)N2C(=O)c3ccccc3C2=O)c2ccc(C)cc21 (stereo not drawn)	-	-	-	+	-	-
CCC(=O)Nc1ccc(C(=O)OCC(=O)c2ccc(C)c([N+](=O)[O-])c2)cc1	-	-	-	-	-	.
COc1ccc(C(=O)Nc2nc(-c3ccccn3)cs2)cc1S(=O)(=O)N1CCOCC1	.	.	.	62	.	9.7µM
O=C(CSc1ccc(-c2ccccn2)nn1)NCc1ccc(Cl)cc1	-	-	-	53	-	69µM
SMILES	HSF-1 act	HIF act	HSF1 inh	ARNT-TACC3 inh	HSP90 refold inh	ARNT Alpha ctr
COc1cc(CCNc2ccc3nnc(-c4ccccc4)n3n2)cc(OC)c1OC	-	-	-	56	-	68µM
Cc1cc(=O)[nH]c(-n2[nH]c3c(c2=O)CCCC3)n1	-	-	-	58	-	-
O=[N+]([O-])c1ccc(-c2cnc(SC(c3ccccc3)c3ccccc3)[nH]2)cc1	-	-	-	-	-	.
C/C(=N/NC(=O)c1ccncc1)c1cc2ccc(O)cc2oc1=O	.	.	.	57	-	-
Nc1ncnc(Oc2cccc3cccnc23)c1[N+](=O)[O-]	-	-	-	51	-	-
O=C(Nc1nc(-c2ccccc2)cs1)c1cc(-c2ccccc2)on1	.	.	.	.	.	-
COc1ccccc1NC(=O)CSc1ccc(-c2ccccn2)nn1	-	-	-	55	-	14µM
CC(=O)N1CCCCN2[C@H](CO)[C@@H](c3ccc(-c4ccc(C)cc4)cc3)[C@H]2C1	.	.	.	-	.	.
Cc1ccc(C(=O)N2CCC(C(=O)NC3CCCC3)CC2)cc1	-	-	-	-	-	.
COc1ccc(C2C(C#N)=C(N)Oc3c2ccc2cccnc32)cc1OC (stereo not drawn)	-	-	-	62	-	-
CO[C@@H]1CN(C)C(=O)c2cc(NS(=O)(=O)c3ccc(C)cc3)ccc2OC[C@@H](C)NC[C@@H]1C	.	.	.	-	.	.
COC(=O)c1ccc(C(=O)OC)nc1	-	-	-	-	-	.
Cc1ccc(C)c(S(=O)(=O)N2CCN(Cc3ccc(O)c4ncccc34)CC2)c1	-	29	-	54	-	17µM
O=C(CNS(=O)(=O)c1ccc([N+](=O)[O-])cc1)N/N=C/c1ccc(O)cc1O	-	-	-	63	-	-
COc1ccc(S(=O)(=O)Nc2ccc3c(c2)C(=O)N([C@H](C)CO)C[C@@H](C)[C@H](CN(C)S(=O)(=O)c2cccs2)OCCCC[C@@H](C)O3)cc1	.	.	.	-	.	.
O=C(N[C@H]1CC[C@@H](CCn2cc(-c3ccccn3)nn2)O[C@@H]1CO)c1cccnc1	.	.	.	83	.	52µM
CCOC(=O)c1cnc(-n2[nH]c(C)cc2=O)[nH]c1=O	-	-	-	70	-	13µM
Cc1ccc(CNC(=O)c2cc(-c3ccccc3)on2)cc1	.	.	.	.	.	-
Cc1ccc(Cn2ccc(NC(=O)c3cc(-c4ccccc4)on3)n2)cc1	-	-	-	-	-	.
CCNC(=O)C[C@H]1CC[C@H]2[C@@H](COc3ccc(NC(=O)Nc4cccc(C#N)c4)cc3C(=O)N2C)O1	.	.	.	-	.	.
CCN1CCN(C(=O)CN(c2cc(OC)ccc2OC)S(C)(=O)=O)CC1	-	-	-	-	-	.
CCOc1ccccc1NC(=O)CN(c1ccc(OC)cc1)S(=O)(=O)c1c(C)[nH]c(=O)[nH]c1=O	-	-	-	55.0	-	29.5µM
CCN(CC)c1ccc(Nc2nc(N3CCOCC3)c3ccccc3n2)cc1	-	-	-	55	-	5.7µM
COCC#Cc1ccc2c(c1)O[C@H](CN(C)S(=O)(=O)c1ccc(F)cc1)[C@H](C)CN([C@@H](C)CO)S2(=O)=O	.	.	.	-	.	.
O=C(N[C@H]1CC[C@@H](CCn2cc(-c3ccccn3)nn2)O[C@H]1CO)c1cccnc1	.	.	.	69	.	26µM
